{
  "source": "PubChem BioAssay AID651812",
  "about": "(National Center for Advancing Translational Sciences (NCATS), 2012)",
  "note": "Where “and” joins values, the source holds several entries; their conditions need not be identical. Equal entries are not always repeated. Out of some 2,100 compounds screened, about 650 (31%) were called active. Not shown: some 16% with an inconclusive outcome. Calls follow the shape of the dose curve; as a rule, active = well fitted inhibition curve with a large enough effect; inconclusive = small, poorly fitted or top-dose-only effect; inactive = flat fitted curve, though single readings scatter. The list shows a part of the results. Where a call stands in place of a potency, no number is given. Potency is read from the fitted curve at half-maximal effect.",
  "data": [
    {"test": "qHTS for inhibitors of Vif-A3G interactions: Cherry picks; also: nearly all actives have a fitted effect of over 80% in size", "conditions": "HeLa A3G-eYFP + Vif (tagged APOBEC3G with the HIV-1 protein that degrades it), 24 h; Potency: eYFP fluorescence increase; series mostly up to 36.9 µM", "in_short": "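Cherry-picked compounds tested at several concentrations on A3G-eYFP/Vif HeLa cells for 24 hours; loss of Vif-driven degradation read as eYFP fluorescence by cytometric plate imaging, 488 nm excitation, 500-530 nm emission.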", "values": [
      {"compound": "O=c1c(Cl)c2oc3ccccc3nc-2c2ccccc12", "Potency": "18.4 µM (active)"},
      {"compound": "CCCOc1ccc(C(=O)Nc2cccc(NC(=O)c3ccc(Cl)cc3Cl)c2)cc1", "Potency": "10.3 µM (active)"},
      {"compound": "Cc1cc(C(F)(F)F)c(C#N)c(SCC(=O)Nc2nc3ccccc3s2)n1", "Potency": "18.4 µM (active)"},
      {"compound": "COc1ccc(S(=O)(=O)Nc2cccc3ccccc23)cc1", "Potency": "inactive"},
      {"compound": "C[n+]1ccc(/C=C/c2c[nH]c3ccc(F)cc23)cc1", "Potency": "14.6 µM (active)"},
      {"compound": "Cc1cc(/C=N/NC(=O)c2cc3ccccc3o2)c(C)n1C", "Potency": "inactive"},
      {"compound": "COc1ccc(NC2=CC(=O)CC(c3ccccc3)C2)c(OC)c1", "note": "(stereo unspecified)", "Potency": "inactive"},
      {"compound": "O=C(NC1C/C(=N/O)c2cc3c(cc21)OCO3)C(F)(F)F", "note": "(stereo unspecified)", "Potency": "inactive"},
      {"compound": "O=C1C=CC(O)(c2cc(=O)c3c(O)cc(O)cc3o2)C=C1", "Potency": "inactive"},
      {"compound": "NNC(=S)Nc1c(F)cc(F)cc1Br", "Potency": "inactive"},
      {"compound": "COc1ccc(C(=O)c2sc3nc(C)cc(-c4cccs4)c3c2N)cc1", "Potency": "18.4 µM (active)"},
      {"compound": "CCOC(=O)CSC1=C(C#N)C(c2ccc(C)s2)CC(=O)N1", "note": "(stereo unspecified)", "Potency": "inactive"},
      {"compound": "O=C(c1ccccc1)C1C(=O)c2ccccc2C1=O", "Potency": "inactive"},
      {"compound": "CCN(CC)c1ccc(NC(=O)c2ccc(=O)[nH]c2)cc1S(=O)(=O)Nc1ccccc1OC", "Potency": "inactive"},
      {"compound": "Cn1cc(C2=C(c3ccc(Cl)cc3Cl)C(=O)NC2=O)c2ccccc21", "Potency": "13 µM (active) and 18.4 µM (active)"},
      {"compound": "CC(/C=N/NC(=O)c1cc(-c2ccc(C)s2)[nH]n1)=C\\c1ccccc1", "Potency": "inactive"},
      {"compound": "COc1cc(C(=O)N/N=C/C2CC=CCC2)cc(OC)c1OC", "note": "(stereo unspecified)", "Potency": "inactive"},
      {"compound": "Cc1ccc(/C=C2/NC(=O)N(Cc3ccccc3)C2=O)s1", "Potency": "23.1 µM (active)"},
      {"compound": "N#Cc1c(C(F)(F)F)cc(-c2ccccc2)nc1SCc1nc(N)nc(N2CCOCC2)n1", "Potency": "8.2 µM (active)"},
      {"compound": "Cc1ccc(Cc2c(C3CCCCC3)nc3ccc(C)cn23)cc1", "Potency": "inactive"},
      {"compound": "C=CCN1C(=O)/C(=C2/Sc3ccc(OC)cc3N2C)SC1=Nc1cccc(O)c1", "Potency": "18.4 µM (active)"},
      {"compound": "Cc1ccnc(N/C=C(\\C#N)c2nc(-c3cccc(Br)c3)cs2)c1", "Potency": "14 µM (active)"},
      {"compound": "COc1cc(Nc2nc3ccccc3n3nnnc23)cc(OC)c1OC", "Potency": "20.6 µM (active)"},
      {"compound": "Cc1cc(C)c(N2C(=O)CC(Sc3ccccc3N)C2=O)c(C)c1", "note": "(stereo unspecified)", "Potency": "inactive"},
      {"compound": "COc1cccc(C2=CC(c3cc(Br)ccc3F)n3nnnc3N2)c1", "note": "(stereo unspecified)", "Potency": "inactive"},
      {"compound": "CCOC(=O)/C=c1/s/c(=C/c2ccc3cc(OC)ccc3c2)c(=O)n1CC(=O)NCC1CCCO1", "note": "(stereo unspecified)", "Potency": "18.4 µM (active)"},
      {"compound": "COc1cccc(C2=CC(c3ccccc3)n3nnnc3N2)c1", "note": "(stereo unspecified)", "Potency": "inactive"},
      {"compound": "COc1ccccc1NC(=O)C1=C(C)Nc2nc3ccccc3n2C1c1cccs1", "note": "(stereo unspecified)", "Potency": "inactive"},
      {"compound": "COC(=O)c1ccc(Nc2c([N+](=O)[O-])ccc3nonc23)cc1", "Potency": "20.6 µM (active)"},
      {"compound": "Cc1ccccc1OCC(=O)NNC(=O)Nc1ccc(Cl)cc1", "Potency": "inactive"},
      {"compound": "Cc1ccc(Nc2nc(-c3cccnc3)nc3ccccc23)cc1", "Potency": "inactive"},
      {"compound": "Oc1ccccc1-c1nc(NCc2ccccc2)c2ccccc2n1", "Potency": "20.6 µM (active)"},
      {"compound": "O=C(N/N=C/c1c[nH]c2ccccc12)C1COc2ccccc2O1", "note": "(stereo unspecified)", "Potency": "inactive"},
      {"compound": "COc1cc(C2c3cc4c(cc3OC(C)(N3CCCC3)C2C)OCO4)cc(OC)c1OC", "note": "(stereo unspecified)", "Potency": "inactive"},
      {"compound": "CC(=O)N1CCc2nc3sc(C(=O)c4ccc(F)cc4)c(N)c3c(C(F)(F)F)c2C1", "Potency": "18.4 µM (active)"},
      {"compound": "Cc1cc(C(F)(F)F)c2c(N)c(C(=O)Nc3cc(C)on3)sc2n1", "Potency": "8.2 µM (active)"},
      {"compound": "N#CC1=C(N)Oc2cc(N)ccc2C1c1ccccc1", "note": "(stereo unspecified)", "Potency": "inactive"},
      {"compound": "CCOC(=O)c1[nH]c(C)c(C(=O)Nc2ccccc2C)c1C", "Potency": "inactive"},
      {"compound": "COc1cc(/C=C2\\SC(=S)N(NC(=O)c3ccc(O)c(OC)c3)C2=O)ccc1O", "Potency": "13 µM (active)"},
      {"compound": "c1ccc2[nH]c(NN=C3CCCCCC3)nc2c1", "Potency": "inactive"},
      {"compound": "Cc1ccc(NC(=O)c2c(C)nc3sc(C(=O)NC4CCCC4)c(N)c3c2-c2ccco2)c(C)c1", "Potency": "20.6 µM (active)"},
      {"compound": "COc1ccc(NCc2cc3cc4c(cc3n(CC(=O)Nc3cc(C)ccc3C)c2=O)OCCO4)cc1", "Potency": "2.31 µM (active)"},
      {"compound": "COc1ccccc1C1=NOC(COc2ccc3c(C)cc(=O)oc3c2)C1", "note": "(stereo unspecified)", "Potency": "inactive"},
      {"compound": "C=CCOC(=O)C1=C(C)NC(C)=C(C(=O)OCC=C)C1c1cn(-c2ccccc2)nc1-c1ccco1", "Potency": "inactive"},
      {"compound": "O=C1c2cccc3c(N4CCCCC4)ccc(c23)C(=O)N1CCO", "Potency": "17.7 µM (active)"},
      {"compound": "COc1ccc(-c2cnc3c(NC=O)cc(-c4ccccc4)cn23)cc1OC", "Potency": "inactive"},
      {"compound": "N#C/C(=C\\c1ccc(C(=O)O)cc1)c1nc2sc3c(c2c(=O)[nH]1)CCCC3", "Potency": "inactive"},
      {"compound": "N#C/C=C/N1CCN(C(=O)c2ccco2)CC1", "Potency": "inactive"},
      {"compound": "CC1Cc2cc(S(=O)(=O)CCC(=O)NCc3ccc(Cl)cc3)ccc2N1C(=O)C1CC1", "note": "(stereo unspecified)", "Potency": "inactive"},
      {"compound": "COc1ccc2ccccc2c1C1NC(=O)c2ccccc2N1", "note": "(stereo unspecified)", "Potency": "inactive"},
      {"compound": "O=c1[nH]cnc2n[nH]nc12", "Potency": "inactive"},
      {"compound": "COc1ccc(/C=N/NC(=O)c2[nH]nc3c2CCc2ccccc2-3)cc1OC", "Potency": "inactive"},
      {"compound": "Cc1cc(-c2ccccc2)nc(N/N=C/c2ccccc2F)n1", "Potency": "inactive"},
      {"compound": "O=C1CC(c2cc(Br)ccc2F)c2cc3c(cc2N1)CCC3", "note": "(stereo unspecified)", "Potency": "inactive"},
      {"compound": "Cn1cccc1/C=C1\\SC(=Nc2cccc(O)c2)NC1=O", "Potency": "inactive"},
      {"compound": "C=CCSc1nnc(C)c(/C=C/Nc2ccc(Cl)cc2)n1", "Potency": "20.6 µM (active)"},
      {"compound": "CN(C)c1ccc2nc3c(=O)[nH]c(=O)nc-3n(CC(O)C(O)C(O)CO)c2c1", "note": "(stereo unspecified)", "Potency": "inactive"},
      {"compound": "CN(C)c1ccc(/C=C/c2ccnc3ccccc23)cc1C=O", "Potency": "inactive"},
      {"compound": "CCOc1ccccc1C(=O)Nc1ccsc1C(=O)OC", "Potency": "inactive"},
      {"compound": "COC(=O)[C@@H]1Cc2c([nH]c3ccccc23)C(C)(C)N1C(=O)CCl", "Potency": "inactive"},
      {"compound": "O=C1C(=Cc2ccccc2[N+](=O)[O-])Cc2ccccc21", "Potency": "inactive"}
    ]}
  ]
}
